Twelve sequences from patent US20210230599, “STEM-LOOP COMPOSITIONS AND METHODS FOR INHIBITING INTERLEUKIN-8” (VITRISA THERAPEUTICS, INC., published 2021) can be followed below.

Where only a bound is given, the exact number is not on record here.

In this assay the target is Interleukin-8 (IL8, CXCL8), C-terminal His-tagged (Homo sapiens, UniProt P10145 SEQ:1-72). The assay is described as follows: competition; competition TR-FRET; L1 mutant. To be noted: tags: C-terminal 6xHis (Sino Biological); ssRNA; 2'-F G, 2'-OMe A/C/U, 5' C6NH2, 3' idT. How it is done:
Activity of each of these variants were tested using a time resolved competition TR-FRET assay in which the labeled parent Aptamer 3 was competed with increasing concentrations of unlabeled variants for binding to IL8 (FIG. 14). Briefly, 2-fold dilutions of thermally equilibrated aptamers were made in TR-FRET Buffer (50 mM MOPS, pH 7.4, 125 mM NaCl, 5 mM KCl, 50 μM CHAPS, 0.1 mg/mL BSA, 1 mM CaCl₂, and 1 mM MgCl₂). 5 μL of aptamer or control solution was added to 5 μl mix of 10 nM C-terminal His-tagged-IL8, 60 nM ALEXA FLUOR® 647-labeled Aptamer, and 5 nM anti-His-Eu (Perkin Elmer) in a black wall low volume 384 well plate (Greiner). For control, 5 μl of 1000-fold excess of unlabeled parent aptamer or 5 μl TR-FRET buffer alone was added to the mix of ALEXA FLUOR® 647-labeled aptamer, His-IL8, and anti-His-Eu. The plate was covered with a plate seal and subsequently incubated in the dark for 1 hour at room temperature. The plate was read on a Biotek CYTATION™ 5 plate reader. Samples were excited at 330 nm and fluorescent values were collected at 665 nm. Data analysis was performed by subtracting the background value and plotting as percent inhibition, normalized to baseline in the absence of competitor. The values were fit by [Inhibitor] vs. response—Variable slope (four parameters) using GraphPad Prism Version 7.0 and then normalized to aptamer control to obtain an IC₅₀ relative to parent aptamer. Data is presented as log values of relative IC₅₀.
To confirm the sequence conservation of this loop, variants of Aptamer 32 were made (4 base pair S1 version of parent Aptamer 8) where each position of L1 was individually replaced with the other 3 bases and tested for binding in the competition TR-FRET assay.
On the technique in general: Time-resolved FRET reads energy transfer from a long-lived donor to a nearby acceptor.
For CGGUGGGGAAUGUGAGAUGGGUUGCCG, the binding signal is greater than 10 fold worse than Aptamer 8.
On to CGGUCGGAAAUGUGAGAUGGGUUGCCG, for which the binding signal is greater than 10 fold worse than Aptamer 8.
On to CGGUUGGAAAUGUGAGAUGGGUUGCCG, for which the binding signal is greater than 10 fold worse than Aptamer 8.
As for CGGUGGGUAAUGUGAGAUGGGUUGCCG, the binding signal is greater than 10 fold worse than Aptamer 8.
CGGUGUGAAAUGUGAGAUGGGUUGCCG returned a binding signal greater than 10 fold worse than Aptamer 8.
As for CGGUGCGAAAUGUGAGAUGGGUUGCCG, the binding signal was greater than 10 fold worse than Aptamer 8.
Sequence CGGUAGGAAAUGUGAGAUGGGUUGCCG yielded a binding signal greater than 10 fold worse than Aptamer 8.
The same measure for CGGUGGCAAAUGUGAGAUGGGUUGCCG: greater than 10 fold worse than Aptamer 8; for CGGUGGUAAAUGUGAGAUGGGUUGCCG: greater than 10 fold worse than Aptamer 8.
On to CGGUGGAAAAUGUGAGAUGGGUUGCCG, for which the binding signal was greater than 10 fold worse than Aptamer 8.
On to CGGUGAGAAAUGUGAGAUGGGUUGCCG, for which the binding signal is greater than 10 fold worse than Aptamer 8.
As for CGGUGGGCAAUGUGAGAUGGGUUGCCG, the binding signal is greater than 10 fold worse than Aptamer 8.
